Results published in PubChem BioAssay AID1159580 (chemical genetic matrix, 2015).
Values joined by “and” are separate entries in the source; they are usually repeats but may differ in a detail not shown here. Equal values may be shown once. The campaign covered roughly 5,500 compounds. About 2,000 (36%) were called active. Not shown: some 18% with an inconclusive outcome. Rule as the data show it: active = normalized growth mostly below about 0.91 (no sharp cut-off); inconclusive = no clear call, values can overlap the other calls; inactive = mostly above about 0.92. The list shows a part of the results.

Assay: chemical genetic growth profiling, strain panel (AID 1159580);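 also: tested at 20 µM; growth read once vehicle control cultures reached saturation at 30 °C; 1 = growth at the plate median or of vehicle wells; lower values mean less growth of the strain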
Conditions: S. cerevisiae deletion strains, growth OD

Measured: normalized growth

O=C(O)c1ccccc1C(=O)Nc1ccc(S(=O)(=O)Nc2nccs2)cc1
inactive: locus YAL013W, strain DEP1, hits give low values 1.01 | locus YAL021C, strain ccr4, hits give low values 0.977 | locus YAL026C, strain drs2, hits give low values 0.986 | locus YAL030W, strain snc1, hits give low values 0.987 | locus YBL061C, strain skt5, hits give low values 0.968 | locus YBR009C, strain hhf1, hits give low values 0.994 | locus YBR021W, strain FUR4, hits give low values 1.01 | locus YBR023C, strain chs3, hits give low values 0.966 | locus YBR171W, strain sec66, hits give low values 0.978 | locus YBR229C, strain ROT2, hits give low values 1 | locus YBR231C, strain swc5, hits give low values 0.985 | locus YBR279W, strain paf1, hits give low values 0.991 | locus YCL011C, strain gbp2, hits give low values 0.978 | locus YCL016C, strain dcc1, hits give low values 0.954 | locus YCL029C, strain bik1, hits give low values 0.994 | locus YCL061C, strain MRC1, hits give low values 0.971 | locus YCL069W, strain vba3, hits give low values 0.988 | locus YCR088W, strain abp1, hits give low values 0.987 | locus YDL005C, strain med2, hits give low values 0.973 | locus YDL035C, strain GPR1, hits give low values 1.02 | locus YDL040C, strain nat1, hits give low values 0.977 | locus YDL074C, strain BRE1, hits give low values 1.01 | locus YDL101C, strain DUN1, hits give low values 1.01 | locus YDL134C, strain PPH21, hits give low values 1 | locus YDL185W, strain tfp1, hits give low values 0.995 | locus YDL192W, strain arf1, hits give low values 0.998 | locus YDR001C, strain nth1, hits give low values 0.987 | locus YDR069C, strain doa4, hits give low values 0.975 | locus YDR101C, strain arx1, hits give low values 0.984 | locus YDR137W, strain rgp1, hits give low values 0.963 | locus YDR159W, strain sac3, hits give low values 0.992 | locus YDR162C, strain NBP2, hits give low values 1 | locus YDR195W, strain ref2 0.996 | locus YDR297W, strain sur2, hits give low values 0.988 | locus YDR318W, strain mcm21, hits give low values 0.999 | locus YDR334W, strain swr1, hits give low values 0.966 | locus YDR335W, strain msn5, hits give low values 0.984 | locus YDR388W, hits give low values 0.993 | locus YDR392W, strain spt3, hits give low values 0.93 | locus YDR502C, strain sam2, hits give low values 1 | locus YEL003W, strain gim4, hits give low values 1.01 | locus YEL037C, strain rad23, hits give low values 0.981 | locus YEL061C, strain CIN8 (second series), hits give low values 0.99 | locus YEL061C, strain CIN8, hits give low values 1.01 | locus YER015W, strain faa2, hits give low values 0.96 | locus YER016W, strain bim1, hits give low values 0.993 | locus YER110C, hits give low values 0.998 | locus YER111C, strain swi4, hits give low values 0.973 | locus YER155C, strain BEM2 (second series), hits give low values 0.981 | locus YER155C, strain BEM2, hits give low values 0.995 | locus YER167W, strain BCK2, hits give low values 0.996 | locus YFR010W, strain ubp6, hits give low values 0.999 | locus YGL078C, strain dbp3, hits give low values 0.994 | locus YGL086W, strain mad1, hits give low values 0.991 | locus YGL167C, strain pmr1, hits give low values 0.962 | locus YGL173C, strain kem1, hits give low values 0.959 | locus YGL227W, strain vid30, hits give low values 0.985 | locus YGL240W, strain doc1, hits give low values 0.992 | locus YGL248W, strain PDE1, hits give low values 1 | locus YGL253W, strain hxk2, hits give low values 0.984 | locus YGR135W, strain pre9, hits give low values 0.995 | locus YGR229C, strain SMI1, hits give low values 1.01 | locus YGR252W, strain gcn5, hits give low values 0.995 | locus YHR013C, strain ard1, hits give low values 0.949 | locus YHR027C, strain rpn1, hits give low values 0.977 | locus YHR030C, strain SLT2, hits give low values 1 and 1.03 | locus YHR079C, strain IRE1 (second series), hits give low values 0.995 | locus YHR079C, strain IRE1, hits give low values 1.05 | locus YHR094C, strain hxt1, hits give low values 0.994 | locus YHR129C, strain ARP1, hits give low values 1 | locus YHR142W, strain chs7, hits give low values 0.959 | locus YHR200W, strain rpn10, hits give low values 0.995 | locus YIL066C, strain RNR3, hits give low values 1.01 | locus YIL073C, strain SPO22, hits give low values 1.01 | locus YIL125W, strain kgd1, hits give low values 0.991 | locus YIR030C, strain dcg1, hits give low values 0.993 | locus YJL092W, strain hpr5, hits give low values 0.983 | locus YJL095W, strain BCK1 (second series), hits give low values 0.982 | locus YJL095W, strain BCK1, hits give low values 1.02 and 1.01 | locus YJL115W, strain asf1, hits give low values 0.973 | locus YJL129C, strain trk1, hits give low values 0.976 | locus YJL134W, strain LCB3, hits give low values 1 | locus YJL154C, strain vps35, hits give low values 0.979 | locus YJL164C, strain tpk1, hits give low values 0.991 | locus YJL166W, strain qcr8, hits give low values 0.985 | locus YJL168C, strain set2, hits give low values 0.993 | locus YJL187C, strain SWE1 (second series), hits give low values 1.02 | locus YJL187C, strain SWE1, hits give low values 0.979 | locus YJR043C, strain POL32, hits give low values 0.995
